Source: ChEMBL document CHEMBL4513216, “Probing the Open Global Health Chemical Diversity Library for Multistage-Active Starting Points for Next-Generation Antimalarials” (ACS Infect Dis, 2020)
Hit rate of the full screen: of about 69,000 compounds, about 8,600 (12%) showed an effect of 50% or more. For the sample, strong results were picked, then their nearest neighbours and some compounds at random.

system: Plasmodium berghei; test: Screen against P. berghei liver stage (PbLuc), transformed with Luciferase, at 10uM; assay type: functional, HepG2; conditions: tested at 10 uM

SMILES | INHIBITION
CCNC(=O)CCC(=O)NC1(c2cccc(C(F)(F)F)c2)CCC1 | 23.9%
CC(C)c1nc2n(n1)CC(NCc1ccncc1)CC2 (stereo not given) | 0.79%
CC(C)NC(=O)N1CCC2(CC(=O)N(c3ccsc3)C2)C1 (stereo not given) | 48.2%
Cc1ncc(S(=O)(=O)N(CC(C)C)c2cccc(O)c2)s1 | 61%
O=C(O)c1cnc2c(Br)cccc2c1O | 27.5%
COc1cccc(CN(C)C(=O)c2csc(-c3nnc[nH]3)n2)c1 | 40.9%
COC(=O)[C@H]1C[C@@H](O)CCN1S(=O)(=O)c1cc(C)c(Cl)cc1C | 60.2%
Cc1cc(C)n(CC2CN(Cc3nc4ccccc4s3)CCO2)n1 (stereo not given) | 79.9%
Cc1nn(CCO)c(C)c1CNC1CCOc2ccccc21 (stereo not given) | 13%
CCC1=NN2C(=N)C(=Cc3cccn3-c3cccc(Cl)c3)C(=O)N=C2S1 | 73.7%
Cc1ccsc1C(=O)N1CCc2ncc(Cn3cccn3)n2CC1 | 29.4%
Cc1cc(CN(C)CC(c2cccs2)N2CCOCC2)on1 (stereo not given) | -48.4%
CCc1c(C(=O)O)nnn1-c1cc(C)ccc1C | -7.83%
Cc1ccc(C(CNC(=O)Cc2nc3ncccn3n2)N(C)C)cc1 (stereo not given) | 56.8%
CNS(=O)(=O)c1cccc(C(C)NCc2ccc(F)c(F)c2)c1 (stereo not given) | 59.4%
CC1CCN(CC(O)CNc2ccc(Cl)cn2)CC1 (stereo not given) | 35.6%
CCOc1cc(Cl)ccc1CNC(=O)c1ccc(=O)n(C)c1 | 39.3%
Cc1noc(C)c1CC(=O)N1CCC(Nc2cccnn2)CC1 | 17.883%
CCS(=O)(=O)N1C[C@H]2CN(Cc3cccnc3)C(=O)[C@H]2C1 | -28.2%
Cc1ccsc1C(=O)N(C)Cc1ccncc1 | 3.1%
Cn1cc(-c2cnc(N3CCCC3)nc2)cc1C(=O)O | -50.8%
CC(C)OCCCNC(=O)C1CC(=O)N(c2n[nH]c3cccc(F)c23)C1 (stereo not given) | -10.9%
CN(Cc1ccccc1NCc1cccnc1)C(=O)c1cccs1 | 49.3%
OC1(Cn2ccc3ncccc32)CCN(Cc2cccnc2)CC1 | 35.2%
Cc1cc(C(=O)N2C[C@@H]3OCCN(CCN4CCCC4)[C@@H]3C2)c(C)o1 | 32.2%

SMILES | INHIBITION
Cc1ncccc1CNCC1CCCN1c1cccnn1 (stereo not given) | 7.67%
CN(Cc1cccnc1)[C@@H]1CN(C(=O)CC2CC2)[C@@H]2CCCO[C@H]12 | -31%
CN1CCCC[C@@H]2[C@H]1[C@@H](c1ccccc1)CCN2C(=O)c1ccncc1 | -4.51%
CN(CC1COc2ccccc2O1)C(=O)CCn1cncn1 (stereo not given) | 44.05%
COCc1nc(C(=O)N2CCCC2c2cccs2)cs1 (stereo not given) | 42%
Cn1cc2c(n1)C(CNCC1CCOCC1)OCC2 (stereo not given) | -4.02%
Cc1nc(CN(C)C2CCN(Cc3nc4ccccc4n3C)C2)no1 (stereo not given) | 48.2%
Cc1cccnc1N1CCN(Cc2cc(O)c3cccc(F)c3n2)CC1 | 18.6%
CC(=O)N1CCC(Nc2ccc(Br)cc2C#N)C1 (stereo not given) | 7.39%
COc1ccc(NC(C)C(=O)N2CCCC2)cn1 (stereo not given) | 78.2%
Cc1cnn(CC2CCCN2C(=O)c2nccnc2N)c1 (stereo not given) | 43.2%
CCS(=O)(=O)NCC(=O)N1CC2(CCCC2)c2c(F)cccc21 | 62.4%
c1cnc(N2CCCn3nnc(COCC4CC4)c3C2)nc1 | 18.7%
OCC(O)CN(CCN1CCOCC1)Cc1ccco1 (stereo not given) | 43.9%
Cn1c(=O)oc2cc(S(=O)(=O)N3CCCCC3)c(Cl)cc21 | 30%
Cc1cccc(-c2cc(C(=O)O)sn2)c1 | -12.1%
CNC(=O)CN1CCCC12CCN(C(=O)c1ccc(F)cc1)CC2 | 42.4%
CN(Cc1ccccc1)CC(C)(C)NC(=O)c1cnccn1 | 64.5%
Cc1nccn1CCNC(=O)C1(C)CC(c2ccccc2)=NO1 (stereo not given) | -1.16%
Cc1cc(C(=O)N2CCC(O)(Cn3ccc4ccncc43)CC2)on1 | 12.8%
CCCc1noc(CN2CCN(c3nccs3)CC2)n1 | -4.16%
Cn1c(CCNC(=O)Nc2cn[nH]c2)nc2ccc(F)cc21 | -5.52%
Cc1cc(Nc2ccc(F)cn2)cc(C2CCCN2)n1 (stereo not given) | 34.9%
CN1C(=O)CC(C(=O)O)C12CCN(c1ccc3cccc(Cl)c3n1)CC2 (stereo not given) | -0.273%
CS(=O)(=O)NC[C@@H]1OC[C@H]2CN(Cc3ccsc3)CC[C@H]21 | -4.32%

SMILES | INHIBITION
Cc1ccc2[nH]c(=O)cc(C(=O)NCCCn3nccc3C3CC3)c2c1 | -7.16%
O=C(CN1CCOC(Cn2cccn2)C1)Nc1ccncc1 (stereo not given) | -18.2%
Cc1ccc(CN(C)C(=O)C(C)n2ccnc2C(C)C)o1 (stereo not given) | 33%
c1cc(OCc2ccc3c(c2)OCCO3)ccc1CNC1CC1 | 25.3%
COc1cccc(COCC(O)CN2CC(n3cccn3)C2)c1 (stereo not given) | 52%
CC(C)N1CCCC(C(=O)N2CCc3c(nc(CC4CC4)[nH]c3=O)C2)C1 (stereo not given) | 26.9%
CCCc1cc(=O)n(CC(N)=O)c(-n2nc(C)cc2C)n1 | 81.3%
COc1ccc(CN2CCOC3(CCCN(C(C)=O)C3)C2)cc1 (stereo not given) | 7.31%
Cc1c[nH]c(CN2CCOC(c3ccc(Cl)cc3)C2)c(C)c1=O (stereo not given) | 79.3%
CCn1nc(C)c(NC(=O)CN2CCC(c3ccccc3Cl)C2)c1C (stereo not given) | 48.2%
CC(c1ccncn1)N(C)Cc1cc2cc3c(cc2[nH]c1=O)OCO3 (stereo not given) | 58.7%
CC(C)CN1CCN(C(=O)NCc2cccnc2-n2cccn2)CC1 | 11%
Cc1noc(NCc2cn(C)nc2-c2cccnc2)n1 | 41.5%
CNS(=O)(=O)c1cccc(C(C)NCc2ccco2)c1 (stereo not given) | 55.1%
CC(C)=CCCC1(C)CCC(=O)N(CCc2nc(N)cc(O)n2)C1 (stereo not given) | 21.5%
NC(=O)C1(c2cnccn2)CCCN1Cc1ccc(Cl)c(F)c1 (stereo not given) | -6.3%
CC(=O)c1c(O)n(C)c2ccc(C)cc12 | -10.5%
COCCC1(CNC(=O)Nc2ccc(-n3nccn3)cc2)CCC1 | -23.3%
CC(=O)c1cccc(NC(=O)N(CCO)C2CCc3ccccc32)c1 (stereo not given) | 24.8%
Cc1ccc(CN2CC3(CCN(C(=O)c4cccnc4)C3)C2)o1 | 71.1%
COc1c(CNCc2ccccc2Cn2ccnc2)c(C)nn1C | 24%
CC(=O)c1ccc(N2CCC(CO)(CCOc3ccccc3)CC2)nc1 | 95.1%
Cn1nc(COCC2CC2)c2c1CN(CC1CC1)CC2 | 21.6%
O=C(Nc1ncnc2c1CCC2)c1ccc2c(c1)OCO2 | -19.7%
O=C(CN1CCOC(CNc2cccnn2)C1)NCc1ccccn1 (stereo not given) | 23.5%
